Measurements: the supplement of paper PMC9948646
Unmarked numbers belong to inactive results.

System: gramicidin D channels in DC22:1PC lipid vesicles (bilayer-modifying potency)
Test: initial Tl+ fluorescence quench rate relative to no-drug control (NormRate, gramicidin monomer-dimer shift) (ratio (fold of control)); higher = stronger bilayer-modifying effect (equilibrium shifted toward conducting dimers), active = 1.5 or more
Conditions: 10 µM; lipid concentration 50 µM; temperature: 25 °C
Procedure: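 Stopped-flow fluorescence quench assay: ANTS-loaded DC22:1PC large unilamellar vesicles doped with gramicidin D (1:2000), 50 µM lipid, equilibrated 10 min with 10 µM drug (0.1% DMSO), mixed with Tl+ quench buffer at 25°C. Initial quench rate (Tl+ influx) was fitted with a modified stretched exponential and normalised to the no-drug control rate (NormRate); duplicates from two independent LUV preparations (triplicates for 7 drugs).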

Compound | initial Tl+ fluorescence quench rate
O=C(Nc1ccc(N2CCNCC2)cc1)c1ccn2ncc(-c3cccc(Cl)c3)c2n1 | 2.57 (active)
CCC(=O)Nc1ccccc1C(=O)Nc1ccccn1 | 1.12
O=C(NCCc1c[nH]c2ccccc12)c1cc2ccccc2oc1=O | 1.95 (active)
COc1cccc(CC(=O)N2CCC(n3c(C)nc4ccc(F)cc43)CC2)c1 | 1.15
Cc1nc2ccccn2c1C(=O)NCc1ccc(Cl)cc1 | 1.17
CC(C)(C)OC(=O)N1CCC(Cn2nc(-c3cnc4ccccc4c3)c3c(N)ncnc32)CC1 | 1.57 (active)
COc1ccc(-c2cc(NC(=O)c3ccc(F)cc3Cl)ccc2OC)cc1 | 2.04 (active)
CCOc1ccc2cc(-c3nn(C(C)(C)C)c(N)c3C(N)=O)cnc2c1 | 1.21
Cc1cc(O)nc(-n2nc(C)cc2C)n1 | 1.04
CC(=O)Nc1ccc(-c2noc(C[C@@H]3CCCN(Cc4cccc(F)c4C)C3)n2)cc1 | 1.29
O=C(C1CCN(c2nnc(-n3cccc3)s2)CC1)N1CCC(Cc2ccccc2)CC1 | 1.24
Cc1nc(-c2ccccn2)nc(N(C)CCc2ccccc2)c1Cl | 2.23 (active)
Clc1cccc([C@@H](c2ccc(CN3CCNCC3)cc2)n2ccnc2)c1 | 1.17
Nc1ncnc2c1c(Cc1cccc3ccccc13)nn2CC1CCNCC1 | 1.15
NC[C@@H](c1cccs1)S(=O)(=O)c1ccccc1 | 1.36
COc1nc2ccc(Br)cc2cc1[C@@H](c1ccccc1)[C@@](O)(CCN(C)C)c1cccc2ccccc12 | 6.48 (active)
